Test results reported in PubChem BioAssay AID1159580 (chemical genetic matrix, 2015).
Values joined by “and” are separate entries in the source; they are usually repeats but may differ in a detail not shown here. Equal entries are not always repeated. Among all 5,500 compounds or so, about 2,000 (36%) were called active. Not shown: some 18% with an inconclusive outcome. No stated cut-off is given here; in the data, active means normalized growth mostly below about 0.91 (no sharp cut-off); inconclusive means no clear call, values can overlap the other calls; inactive means mostly above about 0.92. The list shows a part of the results.

Experiment: chemical genetic growth profiling, strain panel (AID 1159580);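 further: tested at 20 µM; growth read once vehicle control cultures reached saturation at 30 °C; 1 = growth at the plate median or of vehicle wells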
Settings: S. cerevisiae deletion strains, growth OD

Measured: normalized growth

O=NN(CCCl)C(=O)NCCCl
1.03 (inactive) and 0.315 (active): locus YHR030C, strain SLT2, stronger effect = lower value
0.928 (inactive) and 0.341 (active): locus YJL095W, strain BCK1, stronger effect = lower value
active: locus YBR231C, strain swc5, stronger effect = lower value 0.604 | locus YBR279W, strain paf1, stronger effect = lower value 0.929 | locus YCL011C, strain gbp2, stronger effect = lower value 0.902 | locus YCL016C, strain dcc1, stronger effect = lower value 0.847 | locus YCL061C, strain MRC1, stronger effect = lower value 0.916 | locus YDR159W, strain sac3, stronger effect = lower value 0.855 | locus YDR334W, strain swr1, stronger effect = lower value 0.876 | locus YDR392W, strain spt3, stronger effect = lower value 0.562 | locus YDR502C, strain sam2, stronger effect = lower value 0.881 | locus YEL003W, strain gim4, stronger effect = lower value 0.803 | locus YER015W, strain faa2, stronger effect = lower value 0.899 | locus YER016W, strain bim1, stronger effect = lower value 0.875 | locus YER155C, strain BEM2 (second series), stronger effect = lower value 0.583 | locus YFR010W, strain ubp6, stronger effect = lower value 0.836 | locus YGL078C, strain dbp3, stronger effect = lower value 0.912 | locus YGL240W, strain doc1, stronger effect = lower value 0.682 | locus YGR135W, strain pre9, stronger effect = lower value 0.846 | locus YHR013C, strain ard1, stronger effect = lower value 0.64 | locus YHR079C, strain IRE1, stronger effect = lower value 0.298 | locus YHR142W, strain chs7, stronger effect = lower value 0.87 | locus YIL125W, strain kgd1, stronger effect = lower value 0.926 | locus YJL129C, strain trk1, stronger effect = lower value 0.759 | locus YJL164C, strain tpk1, stronger effect = lower value 0.878 | locus YJR043C, strain POL32, stronger effect = lower value 0.74 | locus YJR066W, strain TOR1, stronger effect = lower value 0.389 | locus YKL009W, strain mrt4, stronger effect = lower value 0.851 | locus YKL160W, strain elf1, stronger effect = lower value 0.86 | locus YLR113W, strain HOG1, stronger effect = lower value 0.312 | locus YLR221C, strain rsa3, stronger effect = lower value 0.851 | locus YLR320W, strain mms22, stronger effect = lower value 0.589 | locus YLR357W, strain rsc2, stronger effect = lower value 0.813 | locus YLR418C, strain cdc73, stronger effect = lower value 0.601 | locus YML120C, strain ndi1, stronger effect = lower value 0.852 | locus YMR058W, strain fet3, stronger effect = lower value 0.878 | locus YNL071W, strain lat1, stronger effect = lower value 0.914 | locus YNL183C, strain NPR1, stronger effect = lower value 0.368 | locus YNL248C, strain rpa49, stronger effect = lower value 0.763 | locus YNL250W, strain rad50, stronger effect = lower value 0.852 | locus YNL298W, strain CLA4, stronger effect = lower value 0.888 | locus YNL322C, strain KRE1 (second series), stronger effect = lower value 0.764 | locus YOR001W, strain rrp6, stronger effect = lower value 0.751 | locus YOR083W, strain WHI5, stronger effect = lower value 0.844 | locus YOR106W, strain vam3, stronger effect = lower value 0.786 | locus YOR184W, strain ser1, stronger effect = lower value 0.783 | locus YOR231W, strain MKK1, stronger effect = lower value 0.295 | locus YOR270C, strain vph1, stronger effect = lower value 0.638 | locus YPL256C, strain CLN2, stronger effect = lower value 0.352 | strain wtn01, stronger effect = lower value 0.853
inactive: locus YAL021C, strain ccr4, stronger effect = lower value 0.923 | locus YAL026C, strain drs2, stronger effect = lower value 0.955 | locus YAL030W, strain snc1, stronger effect = lower value 0.958 | locus YAL040C, strain CLN3, stronger effect = lower value 0.974 | locus YBL061C, strain skt5, stronger effect = lower value 0.942 | locus YBR009C, strain hhf1, stronger effect = lower value 0.912 | locus YBR021W, strain FUR4, stronger effect = lower value 0.954 | locus YBR023C, strain chs3, stronger effect = lower value 0.942 | locus YBR171W, strain sec66, stronger effect = lower value 0.92 | locus YBR229C, strain ROT2, stronger effect = lower value 0.986 | locus YCL029C, strain bik1, stronger effect = lower value 0.995 | locus YCL069W, strain vba3, stronger effect = lower value 0.962 | locus YCR088W, strain abp1, stronger effect = lower value 0.958 | locus YDL005C, strain med2, stronger effect = lower value 0.958 | locus YDL035C, strain GPR1, stronger effect = lower value 0.909 | locus YDL040C, strain nat1, stronger effect = lower value 0.959 | locus YDL074C, strain BRE1, stronger effect = lower value 0.93 | locus YDL101C, strain DUN1, stronger effect = lower value 0.964 | locus YDL134C, strain PPH21, stronger effect = lower value 0.979 | locus YDL185W, strain tfp1, stronger effect = lower value 0.98 | locus YDL192W, strain arf1, stronger effect = lower value 0.976 | locus YDR001C, strain nth1, stronger effect = lower value 0.96 | locus YDR069C, strain doa4, stronger effect = lower value 0.95 | locus YDR101C, strain arx1, stronger effect = lower value 0.994 | locus YDR137W, strain rgp1, stronger effect = lower value 0.943 | locus YDR150W, strain NUM1, stronger effect = lower value 1.01 and 0.989 | locus YDR162C, strain NBP2, stronger effect = lower value 0.988 | locus YDR195W, strain ref2 0.997 | locus YDR297W, strain sur2, stronger effect = lower value 0.965 | locus YDR318W, strain mcm21, stronger effect = lower value 0.966 | locus YDR335W, strain msn5, stronger effect = lower value 0.96 | locus YDR388W, stronger effect = lower value 0.983 | locus YEL037C, strain rad23, stronger effect = lower value 0.94 | locus YEL061C, strain CIN8 (second series), stronger effect = lower value 0.952 | locus YEL061C, strain CIN8, stronger effect = lower value 1.04 | locus YER002W, strain NOP16, stronger effect = lower value 1.02 | locus YER110C, stronger effect = lower value 0.986 | locus YER111C, strain swi4, stronger effect = lower value 0.958 | locus YER155C, strain BEM2, stronger effect = lower value 1 | locus YER167W, strain BCK2, stronger effect = lower value 1.02 | locus YGL086W, strain mad1, stronger effect = lower value 0.956 | locus YGL167C, strain pmr1, stronger effect = lower value 0.959 | locus YGL173C, strain kem1, stronger effect = lower value 0.922 | locus YGL227W, strain vid30, stronger effect = lower value 0.925 | locus YGL248W, strain PDE1, stronger effect = lower value 0.943 | locus YGL253W, strain hxk2, stronger effect = lower value 0.985 | locus YGR078C, strain PAC10, stronger effect = lower value 0.991 | locus YGR229C, strain SMI1, stronger effect = lower value 0.823 | locus YGR252W, strain gcn5, stronger effect = lower value 0.777 | locus YHR027C, strain rpn1, stronger effect = lower value 0.948 | locus YHR079C, strain IRE1 (second series), stronger effect = lower value 0.988 | locus YHR094C, strain hxt1, stronger effect = lower value 0.994 | locus YHR129C, strain ARP1, stronger effect = lower value 0.991 | locus YHR200W, strain rpn10, stronger effect = lower value 0.958 | locus YIL066C, strain RNR3, stronger effect = lower value 0.994 | locus YIL073C, strain SPO22, stronger effect = lower value 0.928 | locus YIR030C, strain dcg1, stronger effect = lower value 0.991 | locus YJL092W, strain hpr5, stronger effect = lower value 0.922 | locus YJL095W, strain BCK1 (second series), stronger effect = lower value 0.963 | locus YJL115W, strain asf1, stronger effect = lower value 0.923 | locus YJL134W, strain LCB3, stronger effect = lower value 0.997 | locus YJL154C, strain vps35, stronger effect = lower value 0.975 | locus YJL166W, strain qcr8, stronger effect = lower value 0.923 | locus YJL168C, strain set2, stronger effect = lower value 1 | locus YJL187C, strain SWE1 (second series), stronger effect = lower value 1 | locus YJL187C, strain SWE1, stronger effect = lower value 0.944 | locus YJR075W, strain HOC1, stronger effect = lower value 0.995 | locus YKL068W, stronger effect = lower value 0.997 | locus YKL085W, strain MDH1 (second series), stronger effect = lower value 0.994 | locus YKL085W, strain MDH1, stronger effect = lower value 0.994 | locus YKL190W, strain CNB1, stronger effect = lower value 1.03 | locus YKR001C, strain vps1, stronger effect = lower value 0.904 | locus YKR026C, strain gcn3, stronger effect = lower value 0.983 | locus YKR091W, strain srl3, stronger effect = lower value 0.975 | locus YLL001W, strain dnm1, stronger effect = lower value 0.963 | locus YLL026W, stronger effect = lower value 0.973 | locus YLL041C, strain sdh2, stronger effect = lower value 0.957 | locus YLR027C, strain aat2, stronger effect = lower value 0.934 | locus YLR039C, strain RIC1, stronger effect = lower value 1.08 | locus YLR058C, strain SHM2, stronger effect = lower value 0.984 | locus YLR102C, strain apc9, stronger effect = lower value 0.99 | locus YLR258W, strain gsy2, stronger effect = lower value 0.965 | locus YLR262C, strain YPT6 (second series), stronger effect = lower value 0.939 | locus YLR262C, strain YPT6, stronger effect = lower value 0.988 | locus YLR268W, strain sec22, stronger effect = lower value 0.957 | locus YLR330W, strain CHS5, stronger effect = lower value 0.989 | locus YLR342W, strain FKS1 (second series), stronger effect = lower value 0.967 | locus YLR342W, strain FKS1, stronger effect = lower value 0.958 | locus YLR370C, strain arc18, stronger effect = lower value 0.972 | locus YLR371W, strain rom2, stronger effect = lower value 0.972 | locus YLR384C, strain iki3, stronger effect = lower value 0.96 | locus YML016C, strain PPZ1, stronger effect = lower value 0.989 | locus YML032C, strain rad52, stronger effect = lower value 0.915 | locus YML124C, strain tub3, stronger effect = lower value 0.997 | locus YMR078C, strain ctf18, stronger effect = lower value 0.98 | locus YMR125W, strain sto1, stronger effect = lower value 0.961 | locus YMR129W, stronger effect = lower value 0.967 | locus YMR205C, strain PFK2, stronger effect = lower value 0.878 | locus YMR223W, strain ubp8, stronger effect = lower value 0.918 | locus YMR231W, strain pep5, stronger effect = lower value 0.973 | locus YMR263W, strain SAP30, stronger effect = lower value 0.948 and 0.997 | locus YMR307W, strain GAS1, stronger effect = lower value 0.781 and 0.985 | locus YNL067W, strain RPL9B, stronger effect = lower value 0.947 | locus YNL175C, strain NOP13, stronger effect = lower value 0.984 | locus YNL197C, strain WHI3, stronger effect = lower value 1.01 | locus YNL209W, strain ssb2, stronger effect = lower value 0.965 | locus YNL224C, strain SQS1, stronger effect = lower value 1 | locus YNL233W, strain BNI4, stronger effect = lower value 0.959 | locus YNL271C, strain bni1, stronger effect = lower value 0.947 | locus YNL307C, strain MCK1, stronger effect = lower value 0.96 | locus YNL322C, strain KRE1, stronger effect = lower value 1 | locus YNR049C, strain mso1, stronger effect = lower value 0.964 | locus YNR052C, strain pop2, stronger effect = lower value 0.994 | locus YOL006C, strain TOP1, stronger effect = lower value 0.789 | locus YOL012C, strain htz1 0.791 | locus YOL147C, strain pex11, stronger effect = lower value 0.981 | locus YOR061W, strain CKA2, stronger effect = lower value 0.996 | locus YOR069W, strain VPS5, stronger effect = lower value 0.996 | locus YOR070C, strain gyp1, stronger effect = lower value 0.968 | locus YOR080W, strain dia2, stronger effect = lower value 0.924 | locus YOR083W, strain WHI5 (second series), stronger effect = lower value 1.01 | locus YOR136W, strain idh2, stronger effect = lower value 0.967 | locus YOR144C, strain elg1, stronger effect = lower value 0.984 | locus YOR265W, strain rbl2, stronger effect = lower value 0.957 | locus YOR290C, strain snf2, stronger effect = lower value 0.872 | locus YOR316C, strain cot1, stronger effect = lower value 0.989 | locus YPL051W, strain arl3, stronger effect = lower value 0.942 | locus YPL055C, strain LGE1, stronger effect = lower value 0.777 | locus YPL078C, strain atp4, stronger effect = lower value 0.918 | locus YPL106C, strain sse1, stronger effect = lower value 1.05 | locus YPL240C, strain hsp82, stronger effect = lower value 0.976 | locus YPR119W, strain clb2, stronger effect = lower value 0.992 | locus YPR141C, strain kar3, stronger effect = lower value 0.991 | locus YPR163C, strain tif3, stronger effect = lower value 0.984 | locus YPR167C, strain met16, stronger effect = lower value 0.991
